This is a sample that favours compounds with a hit; in the whole collection about 1.8% have one here.
PKD1 kinase inh: PKD1 (human) kinase inhibition; Q15139; PKD1 kinase fluorescence polarization assay; inhibition, % (no concentration beside the values); actives 0.056% (n = 200,000); AID 797
VLA-4 inh: inhibition in a human VLA-4 binding assay; P13612; actives 0.2% (n = 330,000); VLA-4 expressing cells, ligand binding flow cytometry; inhibition, % (about 7 µM as worked out from the volumes in the protocol); AID 2557
GRK2 aptamer HTS: human GRK2 inhibition via aptamer displacement | P25098 | bead flow cytometry, FAM-aptamer displacement from GRK2 | inhibition of aptamer binding, % at 10 µM | actives 0.59% (n = 330,000) | AID 488847;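 active = inhibition of aptamer binding above 40%, roughly 3 SD of noise, on plates passing a quality check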;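 note: median bead fluorescence of bound FAM aptamer so fluorescent compounds give negative values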
LANA-H2A inh: blocks KSHV LANA binding to histone H2A/H2B. cell-free LANA-H2A/H2B peptide, fluorescence polarization. actives 0.6% (n = 320,000). Q9QR71. inhibition, % (concentration not given with the values); in the data active = inhibition mostly above about 10%, no sharp cut-off; inactive = mostly below about 6.7%
HDAC3 inhib: inhibitors of human histone deacetylase 3. O15379. recombinant HDAC3, fluorogenic peptide/trypsin coupled, fluorescence. inhibition, % at 8.3 µM. actives 0.15% (n = 320,000). AID 2718; in the data active = inhibition above about 26%, passing the limit was not always enough
DSG3 Ab inh: inhibitors of pemphigus antibody binding to human desmoglein-3 | DSG3-coupled beads, scFv-anti-DSG3-GFP binding, flow cytometry; hits give low values | binding (percent of control), % at 10 µM | actives 0.48% (n = 310,000);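 active = binding more than 3 SD below its plate's average and above zero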;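 note: hits lower antibody fragment binding to DSG3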
An asterisk follows results filed as active; · = no result shown. Cut-off read from the data, not from the text of the source, unless noted: active = inhibition above about 50%; inactive = the rest.

SMILES	PKD1 kinase inh	VLA-4 inh	GRK2 aptamer HTS	LANA-H2A inh	HDAC3 inhib	DSG3 Ab inh
O=C(COc1ccc(N2C(=O)c3ccccc3C2=O)cc1)c1ccccc1	-3	9	3	-3	-4	100
CCCOc1ccc(-c2nc[nH]c2[N+](=O)[O-])cc1	-10	-111	0	-1	-10	92
COc1ccc(/C=C/C(=O)Nc2cccc(N3CCOCC3)c2)cc1OC	-9	8	0	-3	4	115
COC(=O)NNC(=O)c1ccc(C)c(Br)c1	7	-2	80*	2	-6	93
O=C(c1cccc(Cl)c1)N1CCC2CC1c1cc(N3CCOCC3)ccc12 (centres undefined)	·	·	·	·	·	98
O=C(O)C(=O)Nc1ncn[nH]1	·	·	·	·	·	107
Cc1nnc2ccc(-c3ccc(NS(=O)(=O)c4ccccc4)cc3)nn12	·	·	·	·	·	71*
Cc1ccnc(NC(=O)c2ccc(NC(=O)CC3SC(N4CCCC4)=NC3=O)cc2)c1 (centres undefined)	·	11	4	-4	2	101
COc1cc2c(cc1OC)CN(C(=O)Cc1c(F)cccc1Cl)CC2	·	-12	1	4	4	104
O=C(N=C1SC2CS(=O)(=O)CC2N1c1ccc(F)cc1)C1CC1 (centres undefined)	·	2	2	16*	-3	120
CCCCOc1ccc(/C=N/NC(=S)Nc2cccc(C)c2C)cc1	-5	4	0	13	1	2.8*
CC(=O)c1ccc(NC(=O)c2ccc(NC(=O)c3ccco3)cc2)cc1	·	-10	77*	5	-7	111
O=C(Oc1ccc(-c2nnco2)cc1)c1ccco1	·	-27	0	0	63*	109
COc1ccc(-c2cn3c(C)c(C(=O)NC(C)C)sc3n2)cc1	0	10	1	-2	5	47*
COc1ccc(C(=O)NC2=Nc3ccccc3N=C(C)C2c2ccccc2)cc1 (centres undefined)	·	9	1	3	77*	104
Cc1ccc(OCC(=O)NCCCNC(=O)c2ccncc2)cc1	·	-1	1	2	-4	98
CN(C)S(=O)(=O)c1ccc(C(=O)NCc2nc3ccccc3s2)cc1	·	3	4	15*	2	98
CC1(C)CC(Cc2ccc(C(=O)c3ccccc3)cc2)N(C(=O)OC(C)(C)C)N1 (centres undefined)	·	·	·	·	·	97
COc1ccc(NC(=O)Cn2nnc(C(=O)NCc3ccc(C)cc3)c2N)cc1Cl	·	1	0	0	-6	92
O=C(O)C(C/C(=N/O)c1ccc(Br)cc1)P(=O)(c1ccccc1)c1ccccc1 (centres undefined)	·	2	2	15*	-3	101
CCc1ccc(OCC(=O)NC(C)C)cc1	1	9	0	-6	-7	104
CCOC(=O)c1c(C)nc2sc(C(=O)Nc3ccccc3)c(N)c2c1-c1ccc(OC)cc1	2	8	0	1	9	88*
Cc1ccc(CCNS(=O)(=O)c2ccc3c(c2)C(C)(C)C(=O)N3C)cc1	·	-24	0	12	-2	104
CCNc1nc(NCC)n2c(SCC(=O)Nc3ccc(Br)cc3F)nnc2n1	·	1	5	8	-1	96
COc1cccc(NC(=O)CSc2nnc(CNC(=O)c3ccccc3F)o2)c1	·	-1	1	0	-5	105
SMILES	PKD1 kinase inh	VLA-4 inh	GRK2 aptamer HTS	LANA-H2A inh	HDAC3 inhib	DSG3 Ab inh
CC(=O)c1cccc(NC(=O)C(C)OC(=O)CCCN=C2NS(=O)(=O)c3ccccc32)c1 (centres undefined)	·	4	1	-1	-4	104
O=C(NCCc1ccccc1)C1CCN(c2ncccn2)CC1	-3	9	3	1	-5	89*
O=c1cc2oc3cc(O)c(O)cc3c(-c3ccccc3O)c-2cc1O	·	·	·	·	·	74*
C=CCSc1nnc(NC(=O)Cn2cnc3c2c(=O)n(C)c(=O)n3C)s1	-3	2	0	78*	-1	116
O=C(COC(=O)COc1ccc(Cl)cc1)NC1CCCCCC1	·	·	·	·	·	115
CCCCCCC(=O)N(O)C1CC(=O)N(c2ccc(Br)cc2)C1=O (centres undefined)	-3	8	2	-3	80*	82

Screening results deposited in PubChem by several laboratories.
